Data published in PubChem BioAssay (EPA / NIEHS).
Values joined by “and” are separate entries in the source; they are usually repeats but may differ in a detail not shown here. Identical values can stand only once. Inconclusive results are not listed. Active and inactive are the calls of the source. The calls were made as follows: active = hit-call score of the fitted dose curve at least 0.9, where 1 is the maximum; inconclusive = response in the unintended direction; inactive = score below 0.9.

Test system: zebrafish Peroxisome Proliferator-activated Receptor gamma (PPARg), gene 557037
Assay: ATG_zfPPARg_XSP1: Attagene TRANS-FACTORIAL Multi-Species (XSP1) HepG2 Assay for zebrafish Peroxisome Proliferator-activated Receptor gamma (PPARg) (AID 2283801)
How it was run: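 Trans-activation readout of chimeric zebrafish PPARg–GAL4 in transiently transfected human HepG2 cells, 24 h chemical exposure (medium includes 3 nM 6-alpha-fluorotestosterone). Reporter transcripts measured by RT-PCR and capillary electrophoresis, fitted as gain over DMSO.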

Structure (SMILES) | outcome | AC50
Clc1ccc(C(c2ccc(Cl)cc2)C(Cl)Cl)cc1 | inactive | 
CCCCCOC(=O)c1ccccc1C(=O)OCCCCC | inactive | 
CCC[CH2][Sn]([Cl])([CH2]CCC)[CH2]CCC | inactive | 
Clc1ccc(C(c2ccc(Cl)cc2)C(Cl)(Cl)Cl)cc1 |  | 100 µM (active)
CCCCOC(=O)c1ccccc1C(=O)OCc1ccccc1 | inactive | 

Target: mouse Peroxisome Proliferator-activated Receptor gamma (PPARg), Pparg (gene 19016) (UniProt P37238)
Assay: ATG_mPPARg_XSP1: Attagene TRANS-FACTORIAL Multi-Species (XSP1) HepG2 Assay for mouse Peroxisome Proliferator-activated Receptor gamma (PPARg) (AID 2283802)
How it was run: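 Readout is reporter mRNA induction, measured by RT-PCR with 6-FAM labelling, HpaI digestion and capillary electrophoresis, 24 h post-dose relative to DMSO. Transient multi-reporter transfection of human HepG2 with mouse PPARg–GAL4 fusion; 3 nM 6-alpha-fluorotestosterone included.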

Sequence of mouse Peroxisome Proliferator-activated Receptor gamma (PPARg), Pparg (gene 19016) (P37238 whole entry, looked up): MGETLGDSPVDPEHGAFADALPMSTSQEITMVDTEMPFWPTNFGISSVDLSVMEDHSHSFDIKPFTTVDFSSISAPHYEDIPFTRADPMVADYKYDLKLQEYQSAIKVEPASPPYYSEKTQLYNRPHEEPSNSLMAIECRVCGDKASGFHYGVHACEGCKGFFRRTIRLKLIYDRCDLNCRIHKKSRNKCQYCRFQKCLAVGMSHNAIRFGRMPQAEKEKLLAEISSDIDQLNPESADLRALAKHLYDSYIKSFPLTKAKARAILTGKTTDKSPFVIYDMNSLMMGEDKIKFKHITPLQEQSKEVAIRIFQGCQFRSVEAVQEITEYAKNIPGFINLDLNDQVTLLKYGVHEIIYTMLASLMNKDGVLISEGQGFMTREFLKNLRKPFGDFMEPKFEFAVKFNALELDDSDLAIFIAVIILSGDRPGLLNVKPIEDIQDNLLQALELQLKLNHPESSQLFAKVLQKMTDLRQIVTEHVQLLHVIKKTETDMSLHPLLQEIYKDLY

Structure (SMILES) | AC50
Clc1ccc(C(c2ccc(Cl)cc2)C(Cl)Cl)cc1 | 50.3 µM (active)
CCCCCOC(=O)c1ccccc1C(=O)OCCCCC | 37.6 µM (active)
Clc1ccc(C(c2ccc(Cl)cc2)C(Cl)(Cl)Cl)cc1 | 67.5 µM (active)
CCCCOC(=O)c1ccccc1C(=O)OCc1ccccc1 | 9.86 µM (active)

Target: Nuclear receptor subfamily 1 group I member 2 (Mus musculus) (UniProt O54915)
Assay: ATG_mPXR_XSP1: Attagene TRANS-FACTORIAL Multi-Species (XSP1) HepG2 Assay for mouse Pregnane X Receptor (PXR) (AID 2283803)
How it was run: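 Transiently transfected HepG2 cells expressing a receptor-Gal4 chimera drive a GAL4-UAS reporter; 3 nM 6-alpha-fluorotestosterone included. Reporter mRNA read 24 h post-dose by RT-PCR and capillary electrophoresis; gain of signal relative to DMSO.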

Sequence of Nuclear receptor subfamily 1 group I member 2 (Mus musculus) (O54915 whole entry, looked up): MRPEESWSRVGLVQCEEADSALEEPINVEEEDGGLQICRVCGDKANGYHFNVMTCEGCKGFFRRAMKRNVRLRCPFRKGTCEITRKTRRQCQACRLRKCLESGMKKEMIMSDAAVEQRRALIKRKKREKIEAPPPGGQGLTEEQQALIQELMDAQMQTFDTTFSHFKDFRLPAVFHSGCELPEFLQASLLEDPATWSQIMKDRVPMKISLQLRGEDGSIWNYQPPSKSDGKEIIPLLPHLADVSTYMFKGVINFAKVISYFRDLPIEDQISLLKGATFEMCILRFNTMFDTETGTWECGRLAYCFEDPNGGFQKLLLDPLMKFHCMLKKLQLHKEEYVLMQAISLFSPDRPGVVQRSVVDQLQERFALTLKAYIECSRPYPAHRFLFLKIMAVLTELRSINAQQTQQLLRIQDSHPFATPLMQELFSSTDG

Structure (SMILES) | AC50
Clc1ccc(C(c2ccc(Cl)cc2)C(Cl)Cl)cc1 | 24.6 µM (active)
CCCCCOC(=O)c1ccccc1C(=O)OCCCCC | 5.96 µM (active)
Clc1ccc(C(c2ccc(Cl)cc2)C(Cl)(Cl)Cl)cc1 | 2.67 µM (active)
CCCCOC(=O)c1ccccc1C(=O)OCc1ccccc1 | 3.81 µM (active)

Target: frog Thyroid hormone Receptor alpha (TRa), thra-a (gene 397942) (UniProt P15204)
Assay: ATG_frTRa_XSP1: Attagene TRANS-FACTORIAL Multi-Species (XSP1) HepG2 Assay for frog Thyroid hormone Receptor alpha (TRa) (AID 2283804)
How it was run: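 Reporter transcript induction, measured by RT-PCR with 6-FAM labelling and capillary electrophoresis, 24 hr after dosing transiently transfected HepG2 cells expressing a frog TRa-GAL4 fusion; medium contained 3 nM 6-alpha-fluorotestosterone; increase over DMSO scored.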

Sequence of frog Thyroid hormone Receptor alpha (TRa), thra-a (gene 397942) (P15204 whole entry, looked up): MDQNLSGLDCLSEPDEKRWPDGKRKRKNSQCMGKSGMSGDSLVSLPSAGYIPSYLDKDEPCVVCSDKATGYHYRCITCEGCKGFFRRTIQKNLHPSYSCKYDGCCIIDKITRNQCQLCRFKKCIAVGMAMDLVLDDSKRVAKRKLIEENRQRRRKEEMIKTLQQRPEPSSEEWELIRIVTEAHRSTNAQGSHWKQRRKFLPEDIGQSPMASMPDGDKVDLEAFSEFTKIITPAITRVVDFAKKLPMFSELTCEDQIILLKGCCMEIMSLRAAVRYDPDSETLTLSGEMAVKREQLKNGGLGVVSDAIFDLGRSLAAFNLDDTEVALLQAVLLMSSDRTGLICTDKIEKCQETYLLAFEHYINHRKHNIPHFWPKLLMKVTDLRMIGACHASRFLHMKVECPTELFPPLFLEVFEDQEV

Structure (SMILES) | outcome
CCC[CH2][Sn]([Cl])([CH2]CCC)[CH2]CCC | inactive
C[C@]12C=CC3=C4CCC(=O)C=C4CC[C@H]3[C@@H]1CC[C@@H]2O | inactive
Clc1ccc(C(c2ccc(Cl)cc2)C(Cl)(Cl)Cl)cc1 | inactive

Test system: turtle Thyroid Hormone Receptor, alpha (TRa), gene 101949057
Assay: ATG_trTRa_XSP1: Attagene TRANS-FACTORIAL Multi-Species (XSP1) HepG2 Assay for turtle Thyroid Hormone Receptor, alpha (TRa) (AID 2283806)
How it was run: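 After 24 h chemical exposure, reporter transcripts were measured by RT-PCR with fluorescent primer extension, HpaI digestion and capillary electrophoresis. Cells were transiently transfected HepG2 expressing exogenous NR-Gal4 chimeras; medium contained 3 nM 6-alpha-fluorotestosterone; fitted upward relative to DMSO.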

Structure (SMILES) | outcome
CCC[CH2][Sn]([Cl])([CH2]CCC)[CH2]CCC | inactive
C[C@]12C=CC3=C4CCC(=O)C=C4CC[C@H]3[C@@H]1CC[C@@H]2O | inactive
Clc1ccc(C(c2ccc(Cl)cc2)C(Cl)(Cl)Cl)cc1 | inactive

Target: zebrafish Thyroid Hormone Receptor alpha (TRa), thraa (gene 30670) (UniProt Q98867)
Assay: ATG_zfTRa_XSP1: Attagene TRANS-FACTORIAL Multi-Species (XSP1) HepG2 Assay for zebrafish Thyroid Hormone Receptor alpha (TRa) (AID 2283807)
How it was run: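 Reporter transcripts driven by a chimeric zebrafish TRa–Gal4 protein were measured by RT-PCR with fluorescent labelling and capillary electrophoresis. These came from transiently transfected HepG2 cells after 24 h chemical exposure, with 3 nM 6-alpha-fluorotestosterone added; baseline was DMSO.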

Sequence of zebrafish Thyroid Hormone Receptor alpha (TRa), thraa (gene 30670) (Q98867 whole entry, looked up): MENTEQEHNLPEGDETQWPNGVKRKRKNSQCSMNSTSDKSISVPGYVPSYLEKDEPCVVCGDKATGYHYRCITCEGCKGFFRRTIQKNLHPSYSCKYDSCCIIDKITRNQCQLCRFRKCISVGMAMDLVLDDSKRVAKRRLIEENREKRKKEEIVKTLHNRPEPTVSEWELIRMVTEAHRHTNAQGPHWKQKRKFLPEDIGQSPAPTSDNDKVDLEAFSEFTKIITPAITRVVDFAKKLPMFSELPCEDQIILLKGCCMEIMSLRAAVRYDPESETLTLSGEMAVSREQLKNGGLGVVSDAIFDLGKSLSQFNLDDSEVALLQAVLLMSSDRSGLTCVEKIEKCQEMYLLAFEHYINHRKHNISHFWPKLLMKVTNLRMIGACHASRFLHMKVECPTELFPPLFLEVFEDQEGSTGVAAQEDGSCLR

Structure (SMILES) | outcome | AC50
Clc1ccc(C(c2ccc(Cl)cc2)C(Cl)Cl)cc1 | inactive | 
CCCCCOC(=O)c1ccccc1C(=O)OCCCCC | inactive | 
CCC[CH2][Sn]([Cl])([CH2]CCC)[CH2]CCC |  | 0.228 µM (active)
CCCCOC(=O)c1ccccc1C(=O)OCc1ccccc1 | inactive | 

Target: zebrafish Thyroid Hormone Receptor beta (TRb), thrb (gene 30607) (UniProt Q9PVE4)
Assay: ATG_zfTRb_XSP1: Attagene TRANS-FACTORIAL Multi-Species (XSP1) HepG2 Assay for zebrafish Thyroid Hormone Receptor beta (TRb) (AID 2283809)
How it was run: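 HepG2 cells transiently transfected with multiplexed GAL4-UAS reporter units expressing chimeric zebrafish TRb–Gal4. Dosed 24 h with 3 nM 6-alpha-fluorotestosterone present; reporter mRNA measured by RT-PCR, HpaI digestion and capillary electrophoresis; gain of signal versus DMSO.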

Sequence of zebrafish Thyroid Hormone Receptor beta (TRb), thrb (gene 30607) (Q9PVE4 whole entry, looked up): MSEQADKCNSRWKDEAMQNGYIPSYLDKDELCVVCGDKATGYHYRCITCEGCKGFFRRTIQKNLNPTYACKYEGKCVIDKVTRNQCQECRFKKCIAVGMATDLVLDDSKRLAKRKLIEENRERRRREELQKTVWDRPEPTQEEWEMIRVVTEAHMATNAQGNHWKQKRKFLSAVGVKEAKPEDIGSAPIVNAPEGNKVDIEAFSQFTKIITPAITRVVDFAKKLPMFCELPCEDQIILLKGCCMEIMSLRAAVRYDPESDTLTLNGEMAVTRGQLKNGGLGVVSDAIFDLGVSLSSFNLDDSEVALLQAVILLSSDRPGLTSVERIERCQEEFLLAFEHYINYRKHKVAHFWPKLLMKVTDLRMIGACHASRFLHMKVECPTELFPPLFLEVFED

Structure (SMILES) | outcome | AC50
CCCCCOC(=O)c1ccccc1C(=O)OCCCCC | inactive | 
CCC[CH2][Sn]([Cl])([CH2]CCC)[CH2]CCC |  | 0.084 µM (active)
C[C@]12C=CC3=C4CCC(=O)C=C4CC[C@H]3[C@@H]1CC[C@@H]2O | inactive | 
Clc1ccc(C(c2ccc(Cl)cc2)C(Cl)(Cl)Cl)cc1 | inactive | 
CCCCOC(=O)c1ccccc1C(=O)OCc1ccccc1 | inactive | 

Test system: not listed separately
Assay: ATG_XTT_Cytotoxicity_XSP1: Cytotoxicity Assessment in the Attagene TRANS-FACTORIAL Multi-Species (XSP1) HepG2 Assay (AID 2283810)
How it was run: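 XTT viability readout taken at 24 hours post-dosing in HepG2 liver cells co-treated with 3 nM 6-alpha-fluorotestosterone. Signal loss relative to DMSO controls reflects cytotoxicity.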

Structure (SMILES) | AC50 | outcome
Clc1ccc(C(c2ccc(Cl)cc2)C(Cl)Cl)cc1 | 100 µM (active) | 
CCCCCOC(=O)c1ccccc1C(=O)OCCCCC |  | inactive
CCC[CH2][Sn]([Cl])([CH2]CCC)[CH2]CCC | 1.54 µM (active) | 
C[C@]12C=CC3=C4CCC(=O)C=C4CC[C@H]3[C@@H]1CC[C@@H]2O |  | inactive
Clc1ccc(C(c2ccc(Cl)cc2)C(Cl)(Cl)Cl)cc1 |  | inactive
CCCCOC(=O)c1ccccc1C(=O)OCc1ccccc1 |  | inactive

Test system: not listed separately
Assay: ATG_M_06_XSP2: Attagene TRANS-FACTORIAL Multi-Species (XSP2) HepG2 Assay for M06 Transcription Factor (Internal Marker) (AID 2283811);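 also: internal background marker reporter mRNA measured by RT-PCR and capillary electrophoresis; hits are increases in signal above the DMSO baseline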
How it was run: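 Readout: fluorescent reporter-mRNA peaks by capillary electrophoresis after RT-PCR and HpaI digest, scored upward relative to DMSO. Transfected HepG2, 24 h chemical exposure, with 3 nM 6-alpha-fluorotestosterone and 1.5 nM norgestrel added.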

Structure (SMILES) | outcome
Clc1ccc(C(c2ccc(Cl)cc2)C(Cl)Cl)cc1 | inactive
CCC[CH2][Sn]([Cl])([CH2]CCC)[CH2]CCC | inactive
C[C@]12C=CC3=C4CCC(=O)C=C4CC[C@H]3[C@@H]1CC[C@@H]2O | inactive
c1ccc2c(c1)-c1cccc3cccc-2c13 | inactive
Oc1ccc2ccc3cccc4ccc1c2c34 | inactive
CC(C)(C)C(O)(CCc1ccc(Cl)cc1)Cn1cncn1 (configuration not stated) | inactive
Clc1ccc(C(c2ccc(Cl)cc2)C(Cl)(Cl)Cl)cc1 | inactive
CCCCOC(=O)c1ccccc1C(=O)OCc1ccccc1 | inactive
O=[N+]([O-])c1ccc(Oc2ccc(Cl)cc2Cl)cc1 | inactive
CCC(C)c1ccc(O)cc1 (configuration not stated) | inactive

Test system: turtle Estrogen Receptor (ERa), gene 101933533
Assay: ATG_trERa_XSP2: Attagene TRANS-FACTORIAL Multi-Species (XSP2) HepG2 Assay for turtle Estrogen Receptor (ERa) (AID 2283812);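 also: actives raise reporter signal above DMSO so AC50 reflects agonist activity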
How it was run: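 Readout is reporter mRNA quantified by RT-PCR with capillary electrophoresis after 24 h compound exposure, increase relative to DMSO. Uses transiently transfected human HepG2 liver cells carrying a chimeric turtle ERa-Gal4 receptor driving GAL4-UAS reporters.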

Structure (SMILES) | AC50 | outcome
Clc1ccc(C(c2ccc(Cl)cc2)C(Cl)Cl)cc1 | 11.6 µM (active) | 
CCCCCOC(=O)c1ccccc1C(=O)OCCCCC |  | inactive
C[C@]12C=CC3=C4CCC(=O)C=C4CC[C@H]3[C@@H]1CC[C@@H]2O |  | inactive
c1ccc2c(c1)-c1cccc3cccc-2c13 |  | inactive
Oc1ccc2ccc3cccc4ccc1c2c34 | 8.33 µM (active) and 5.18 µM (active) | 
CC(C)(C)C(O)(CCc1ccc(Cl)cc1)Cn1cncn1 (configuration not stated) |  | inactive
CCCCOC(=O)c1ccccc1C(=O)OCc1ccccc1 | 61.1 µM (active) | 
O=[N+]([O-])c1ccc(Oc2ccc(Cl)cc2Cl)cc1 |  | inactive
CCC(C)c1ccc(O)cc1 (configuration not stated) | 6.55 µM (active) and 1.91 µM (active) | 
CCCCC(CC)COC(=O)c1ccc(C(=O)OCC(CC)CCCC)c(C(=O)OCC(CC)CCCC)c1 (configuration not stated) | 100 µM (active) and 11.9 µM (active) | 

Target: Estrogen receptor beta (Homo sapiens) (UniProt Q92731)
Assay: ATG_hERb_XSP2: Attagene TRANS-FACTORIAL Multi-Species (XSP2) HepG2 Assay for human Estrogen Receptor (ERb) (AID 2283813);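 also: actives raise reporter mRNA above DMSO so AC50 reflects agonist induction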
How it was run: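 Transient TRANS reporter system in HepG2: after 24 h of chemical, RNA is reverse-transcribed, reporter cDNA amplified, FAM-labelled and sized by capillary electrophoresis. Induction of the human ERb-Gal4 reporter is measured relative to DMSO.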

Sequence of Estrogen receptor beta (Homo sapiens) (Q92731 whole entry, looked up): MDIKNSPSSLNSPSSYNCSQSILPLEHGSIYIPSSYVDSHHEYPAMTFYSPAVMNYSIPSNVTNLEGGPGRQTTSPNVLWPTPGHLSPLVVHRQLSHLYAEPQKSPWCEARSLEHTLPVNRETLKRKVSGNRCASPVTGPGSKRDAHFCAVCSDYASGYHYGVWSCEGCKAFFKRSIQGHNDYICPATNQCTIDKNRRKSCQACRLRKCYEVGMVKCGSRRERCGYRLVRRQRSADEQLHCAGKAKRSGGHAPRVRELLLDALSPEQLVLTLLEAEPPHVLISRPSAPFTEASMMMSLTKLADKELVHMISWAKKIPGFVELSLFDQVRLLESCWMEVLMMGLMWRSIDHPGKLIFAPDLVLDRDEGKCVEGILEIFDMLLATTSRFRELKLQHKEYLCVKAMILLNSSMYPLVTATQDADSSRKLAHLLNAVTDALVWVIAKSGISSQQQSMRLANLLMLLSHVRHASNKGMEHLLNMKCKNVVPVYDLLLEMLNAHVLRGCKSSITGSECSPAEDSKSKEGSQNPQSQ

Structure (SMILES) | outcome | AC50
CCCCCOC(=O)c1ccccc1C(=O)OCCCCC | inactive | 
C[C@]12C=CC3=C4CCC(=O)C=C4CC[C@H]3[C@@H]1CC[C@@H]2O | inactive | 
c1ccc2c(c1)-c1cccc3cccc-2c13 | inactive | 
Oc1ccc2ccc3cccc4ccc1c2c34 |  | 1.64 µM (active) and 1.79 µM (active)
Clc1ccc(C(c2ccc(Cl)cc2)C(Cl)(Cl)Cl)cc1 | inactive | 
CCCCOC(=O)c1ccccc1C(=O)OCc1ccccc1 | inactive | 
O=[N+]([O-])c1ccc(Oc2ccc(Cl)cc2Cl)cc1 | inactive | 
CCC(C)c1ccc(O)cc1 (configuration not stated) |  | 5.47 µM (active) and 2.25 µM (active)
